Reference: PubChem BioAssay (NCATS)
Values joined by “and” are separate entries in the source; they are usually repeats but may differ in a detail not shown here. Equal values may be shown once. Inconclusive results are not listed. A number with no mark means an inactive call. The call rests on the fitted dose curve.

The molecules below were run against Bile acid receptor (Homo sapiens) (UniProt Q96RI1) (assay: qHTS assay for small molecule agonists of farnesoid X receptor signaling (AID 588527; further: series mostly up to about 77 µM)). Conditions: HEK293T FXR-UAS-bla, beta-lactamase ratio, 16 h; stronger effect = higher value.
Excerpt: NIH Chemical Genomics Center [NCGC] U.S. Environmental Protection Agency [EPA] National Institutes of Environmental Health Sciences [NIEHS] National Toxicology Program [NTP] NCGC Assay Overview The farnesoid-X-receptor (FXR), a nuclear hormone receptor is highly expressed in liver, intestine, kidney and adrenal cortex. Natural ligands of FXR are the bile acids (Cholic acid, Chenodeoxy cholic acid etc). It is an important regulator of diverse metabolic pathways, including the bile acid homeostasis, lipid and glucose metabolisms. FXR regulates the expression of target genes by binding either as a monomer or as a heterodimer with RXR (retinoid X receptor). As FXR regulates a large number of target genes involved in bile acid, lipoprotein and glucose metabolisms, it is a potential pharmacological target for bile acid and lipid disorders. Thus screening environmental chemicals on FXR signaling can be used for the studies focused on metabolic syndrome, hepatic and intestinal toxicity etc.
NCGC Assay Protocol Summary Using a beta-lactamase reporter-gene under control of Farnesoid X receptor (FXR) response element, a cell-based assay [GeneBLAzer FXR-UAS-bla assay developed by Invitrogen] was used to measure FXR ligands signaling. GeneBLAzer FXR-UAS-bla HEK293T cells were used with assay medium containing 10% dialyzed FBS. The assay was performed in clear bottom black Greiner 1536-well plates. Chenodeoxycholic acid and Guggulsterone were used in the screen as agonist and antagonist positive controls respectively. Library compounds were measured for their ability to stimulate the reporter gene activity. Compounds were screened in a titration series in 1536-well format. […] Data was normalized relative to Chenodeoxycholic acid control (100 uM, 100%), and DMSO only wells (basal, 0%). Concentration-response titration points for each compound were fitted to the Hill equation yielding concentrations of half-maximal stimulation (EC50) and maximal response (efficacy) values. qHTS protocol for FXR beta-lactamase assay in agonist mode [Step] [Parameter] [Value] [Description] 1. Reagent; 6 uL; 5000 cells/well 2. Incubation; 37 C for 5-7 hrs 3. Compounds; 23 nL; 0.59 nM to 92 uM 4. Controls (Chenodeoxycholic acid); 23 nL, - One column with dose response, start 200 uM, 1:2 dilutions in duplicates - Final concentrations of 100 uM and 60 uM in two columns 5. Incubation; 37 C for 16 hrs 6. Detection reagent; 1 uL of CCF4-dye 7. Incubation; RT for 2 hrs 8. Detection; Fluorescence; Envision plate reader

Sequence of Bile acid receptor (Homo sapiens) (Q96RI1 whole entry, looked up): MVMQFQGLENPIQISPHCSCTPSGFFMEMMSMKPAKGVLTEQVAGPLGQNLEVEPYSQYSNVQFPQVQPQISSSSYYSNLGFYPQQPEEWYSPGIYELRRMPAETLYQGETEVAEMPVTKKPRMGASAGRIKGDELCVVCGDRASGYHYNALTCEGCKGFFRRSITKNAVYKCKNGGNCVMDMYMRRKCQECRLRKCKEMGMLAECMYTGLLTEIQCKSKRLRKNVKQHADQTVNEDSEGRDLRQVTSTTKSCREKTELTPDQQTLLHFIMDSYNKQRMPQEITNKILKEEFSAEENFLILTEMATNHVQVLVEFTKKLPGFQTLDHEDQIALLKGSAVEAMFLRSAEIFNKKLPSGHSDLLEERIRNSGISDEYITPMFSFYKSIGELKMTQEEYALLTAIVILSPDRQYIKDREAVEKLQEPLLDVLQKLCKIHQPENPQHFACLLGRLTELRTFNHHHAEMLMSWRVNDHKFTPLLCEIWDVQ

| Structure (SMILES) | activation |
| --- | --- |
| CCCCCCCCOc1ccc(C(=O)c2ccccc2)c(O)c1 | -1.08% |
| COc1ccc(C(c2ccc(OC)cc2)C(Cl)(Cl)Cl)cc1 | 7.99% and 4.38% and 7.59% |
| CCCCC(CC)COC(=O)c1ccc(N(C)C)cc1 (stereo unspecified) | -1.15% and -5.13% |
| C[C@]12C[C@H](O)[C@H]3[C@@H](CCC4=CC(=O)CC[C@@]43C)[C@@H]1CC[C@@H]2C(=O)CO | -2.3% |
| O=C(NO)c1ccccc1 | -3.15% |
| CS(=O)(=O)c1ccc(C(=O)C2C(=O)CCCC2=O)c([N+](=O)[O-])c1 | -1.16% |
| Nc1ccc([N+](=O)[O-])cc1O | -3.53% and -2.23% |
| C1=CC2C3C=CC(C3)C2C1 (stereo unspecified) | -0.353% |
| Nc1ccc([N+](=O)[O-])cc1 | -1.05% |
| CCCCC(CC)COC(=O)c1ccccc1C(=O)OCC(CC)CCCC (stereo unspecified) | 0.71% and -2.22% |
| c1cc2ccc3cccc4ccc(c1)c2c34 | -4.41% and -1.09% |
| Nc1ccc(Cl)cc1N | 0.723% |
| CCCCCC[C@H]1C(=O)O[C@H](C)[C@H](NC(=O)c2cccc(NC=O)c2O)C(=O)O[C@@H](C)[C@@H]1OC(=O)CC(C)C | -3.37% |
| O=C(O)COc1nc(Cl)c(Cl)cc1Cl | -0.709% |
| CCCN(CCC)c1c([N+](=O)[O-])cc(S(N)(=O)=O)cc1[N+](=O)[O-] | -1% |
| c1ccc2occc2c1 | 3.58% and 1.61% |
| CCOP(=O)(NC(C)C)Oc1ccc(SC)c(C)c1 (stereo unspecified) | 5.65% and 4.82% |
| Nc1cccc2c(N)cccc12 | -1.29% and -1.59% |

| Structure (SMILES) | activation |
| --- | --- |
| O=[N+]([O-])c1c(Cl)c(Cl)cc(Cl)c1Cl | -1.27% |
| CC(C)(C)c1ccc(O)c(O)c1 | 9.58% and -7.97% |
| CC1=NN(c2ccccc2)C(=O)C1 | -5.46% and -0.633% |
| Nc1ccc(Sc2ccc(N)cc2)cc1 | -1.33% |
| Clc1cnc(Oc2ccc(Oc3ncc(Cl)cc3Cl)cc2)c(Cl)c1 | 0.177% |
| O=C(Oc1ccccc1)c1cccc(C(=O)Oc2ccccc2)c1 | 0.748% |
| Nc1ccc(N=Nc2ccccc2)cc1 | -11.4% |
| COc1ccccc1O | -0.0206% and -3.83% and 1.01% |
| O=[N+]([O-])/N=C1\NCCN1Cc1ccc(Cl)nc1 | 1.01% |
| OCc1c[nH]c2ccccc12 | 1.66% |
| S=c1[nH]c2ccccc2s1 | -0.945% and -0.0694% |
| COC(=O)c1c(Cl)c(Cl)c(C(=O)OC)c(Cl)c1Cl | 2.52% |
| COc1nn(CSP(=S)(OC)OC)c(=O)s1 | 3.32% |
| Cc1cc(O)ccc1Cl | 1.93% |
| C=CCC1=C(C)C(OC(=O)C2C(C=C(C)C)C2(C)C)CC1=O (stereo unspecified) | 7.39% and 8.42% |
| CCCCCCCCCCCCCC(=O)OC(C)C | -0.914% |
| CCO/N=C(\CC)C1=C(O)CC(c2c(C)cc(C)cc2C)CC1=O (stereo unspecified) | 1.57% |
| CCCOC(=O)c1ccc(O)cc1 | 0.147% and -2.34% and 4.63% |
